High-throughput results (PubChem BioAssay)
Nrf2 inh – Nrf2 qHTS screen for inhibitors | A549 ARE-Fluc reporter, luciferase luminescence, 18-24 h | 360,000 tested, 2.1% active | Potency, µM (series often up to 46 µM), for inactives: at the highest dose activity change, negative = inhibition, most hits filed as inhibitors; also: potency is read from the fitted curve at half-maximal effect; % is scaled to controls: 0 for no effect and ±100 for the full control effect; nearly all actives have a fitted effect of over 60% in size
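Concentration-response testing used A549 ARE_Fluc cells at 5000 cells/well. Following an 18-24 h compound incubation, viability was read by fluorescence (Ex 405/Em 525) and luciferase output by luminescence.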
miR-21 act – qHTS Assay for Modulators of miRNAs and/orActivators of miR-21. HeLa miR-21 FLuc reporter, luciferase, 48 h. Potency, µM (top dose mostly 38.3 µM), inactives show at the highest dose activity change, positive = activation, hits mostly activators. 340,000 tested, under 10 active;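 also: % of control where 0% means no effect; miR-21 action dims this reporter so a rising signal means less miR-21 action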
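Compounds were titrated across several concentrations (up to approximately 40 uM) and incubated 48 hours with HeLa miR-21-FLuc reporter cells (miR-21 target sequence downstream of FLuc, endogenous miR-21). Readout was firefly luciferase luminescence after lytic detection reagent.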
ClpP mod – qHTS Assay for Activators of ClpP; ATP-dependent Clp protease proteolytic subunit (Bacillus subtilis (strain 168)), P80244; purified B. subtilis ClpP, FRET peptide cleavage, 20 min; Potency, µM (doses to about 57.5 µM), for the others: at the highest dose activity change, negative = active; 340,000 tested, 1.9% active; AID 651965, 2013; active = well fitted falling curve with a large enough effect; inconclusive = small, poorly fitted or top-dose-only effect; inactive = no such curve, though single readings can be large or run the other way; also: potency is read from the fitted curve at half-maximal effect; the source files actives as falling curves though it sought activators and does not explain the sign; nearly all actives have a fitted effect of over 65% in size
Target sequence (P80244 whole entry, looked up): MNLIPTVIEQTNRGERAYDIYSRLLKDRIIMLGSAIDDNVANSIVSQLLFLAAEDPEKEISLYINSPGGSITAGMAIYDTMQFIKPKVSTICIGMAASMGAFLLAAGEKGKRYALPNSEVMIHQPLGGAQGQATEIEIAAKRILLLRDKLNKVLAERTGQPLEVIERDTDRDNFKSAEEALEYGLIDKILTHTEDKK
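ClpP 10 microg/mL final, pH 8 Tris/KCl buffer with BSA, glycerol, Tween-20; compound pinned in; FRET-FV substrate; RT 20 min; Ex320/Em430; ΔFRET vs ADEP 5.8 microM, DMSO, no enzyme.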
p53 reactivation – qHTS assay for re-activators of p53 using a Luc reporter. H1299 p53-A138V BP100-luciferase reporter, luminescence, 24 h. Potency, µM (doses to about 92.2 µM), inactives show at the highest dose activity change, positive = activation, actives largely listed as activators. 320,000 tested, 0.063% active; also: potency is read from the fitted curve at half-maximal effect; % of control where 0% means no effect; nearly all actives have a fitted effect of over 45% in size
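p53-null H1299 cells stably carrying temperature-sensitive p53-A138V and a BP100-luciferase reporter were pinned with compounds (4-point, 1:5 series) and held 24 hrs at 37 deg C. Luminescence was read 10 min after detection reagent.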
A549 viability – Nrf2 qHTS screen for inhibitors: counterscreen for cytotoxicity. A549 ARE-Fluc cells, CellTiter-Fluor viability, 18-24 h. Potency, µM (highest dose often 46 µM), inactives show at the highest dose activity change, negative = cytotoxicity, most hits filed as inhibitors. 390,000 tested, 0.16% active. AID 504648, 2011; also: potency is read from the fitted curve at half-maximal effect; % is scaled to controls: 0 for no effect and ±100 for the full control effect
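A549 ARE-Fluc cells in 5% FBS OPTI-MEM, 5000 cells/well, rested 2 h then exposed to compounds in concentration-response for 18-24 h at 37 °C. Viability by CellTiter-Fluor fluorescence (Ex 405/Em 525) after 30 min; luciferase luminescence (BugLite, 15 min, RT) read afterwards.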
Nrf2 ARE act – qHTS of Nrf2 Activators; AREc32 ARE-luciferase reporter (MCF7-derived line), luminescence, 24 h; Potency, µM (doses to about 46.1 µM), without a hit: at the highest dose activation, actives largely listed as activators; 410,000 tested, 0.31% active; AID 624171, 2012; also: potency is read from the fitted curve at half-maximal effect; % of control where 0% means no effect; nearly all actives have a fitted effect of over 65% in size
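Luciferase luminescence (Steady-Glo, 30 min at room temperature) served as the read-out of ARE activation in AREc32 cells treated with compounds for 24 hr at 37 deg C.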
An asterisk follows results filed as active; ? = inconclusive; · = no result given; ! = repeats disagree. Only some compounds are listed: those with a hit (about 3.7% of all), similar ones and a draw of the others. Unless noted, calls follow the shape of the dose curve; as a rule, active = well fitted curve in the direction sought with a large enough effect; inconclusive = small, poorly fitted or top-dose-only effect, or another doubt; inactive = no such curve, though single readings can be large; an effect the other way counts as inactive or inconclusive.

SMILES	Nrf2 inh	miR-21 act	ClpP mod	p53 reactivation	A549 viability	Nrf2 ARE act
O=C(C1CCCN(c2ncnc3c2nc2n3CCCCC2)C1)N1CCN(c2ccccc2F)CC1 (stereo not given)	-28.6%	-0.9%	-4.1%	-13.3%	0.2%	-1.2%
COc1cc(C2NC(=O)NC(C)=C2C(=O)Nc2cc(C)cc(C)c2)ccc1O (stereo not given)	-2.4%	-4.1%	-1.2%	·	-5.2%	-1.5%
Cc1cccc(C(=O)Nc2cccc(-c3ccc4nncn4n3)c2)c1	11.6µM*	1.6%	·	-4.3%	0.2%	3.3%
CCOCCOC(=O)c1[nH]c2c(c1C)C(=O)CC(c1ccccc1)C2 (stereo not given)	?	17.2%	·	11.3%	-13.2%	1.0%
O=C(Cn1cc(SCc2cccc(F)c2)c2ccccc21)N1CCCC1	?	-29.5%	-0.7%	·	-1.2%	3.8%
O=C(CN(CCc1ccccc1)S(=O)(=O)c1ccccc1)NCc1ccc(Cl)cc1	20.6µM*	16.5%	1.0%	·	-13.1%	0.2%
COc1ccc(-c2noc(-c3ccc4c(c3)OCO4)n2)cc1	?	-39.3%	-3.0%	?	-5.9%	0.4%
O=C(CSc1nnc(-c2c[nH]c3ccccc23)o1)N1c2ccccc2CCc2ccccc21	11.6µM*	21.8%	-7.3%	-1.3%	-25.7%	-0.1%
CCc1sc(Nc2cccc(C)c2C)nc1-c1cc2cccc(OC)c2oc1=O	·	-5.9%	-1.9%	·	-5.4%	-1.0%
O=C(NCc1ccccc1Cl)c1cc2cccc3c2n1CCS3	22.0%	?	28.2µM*	·	4.5%	0.1%
Cn1c(=O)oc2cc(S(=O)(=O)NC(Cc3ccccc3)C(=O)NCc3ccccc3Cl)ccc21 (stereo not given)	-8.8%	-19.4%	1.5%	·	0.3%	4.9%
CCC(=O)NCCCCCCNC(=O)CC	7.9%	-1.6%	0.5%	-0.9%	-1.4%	0.0%
O=S(=O)(Nc1ccc2ccccc2c1)c1ccccc1	-3.9%	-45.6%	14.1µM*	?	-0.7%	0.4%
COc1ccc(-c2ccnc3nc(/N=C/N(C)C)nn23)cc1	-6.8%	-2.5%	·	-0.6%	1.3%	2.9%
Cc1cc(C)c(C#N)c(N2CCCC(C(N)=O)C2)n1 (stereo not given)	1.3%	-4.0%	3.55µM*	25.7%	-2.5%	-0.4%
CCCCN(CCCC)S(=O)(=O)c1ccc(NC(=O)c2cccs2)cc1	18.4µM*	?	?	2.3%	?	3.9%
O=C(Nc1ccc(N2CCN(C(=O)c3ccco3)CC2)c(Cl)c1)c1cc2ccccc2o1	18.4µM*	?	?	-5.1%	?	-0.5%
Cc1cc(=O)oc2cc(NC(=O)c3ccccc3Cl)ccc12	22.7%	-81.7%	·	21.2%	-1.7%	5.01µM*
COc1ccc(OC)c(-c2cc(C(=O)NCc3ccco3)no2)c1	4.0%	-40.3%	?	-27.3%	1.6%	11.2µM*
COc1cccc(C2c3c(ncn(-c4ccc(C(C)(C)C)cc4)c3=N)Oc3ccc4ccccc4c32)c1 (stereo not given)	?	·	·	·	-6.2%	·
CCc1nnc(NC(=O)c2nc(S(=O)(=O)Cc3ccccc3)ncc2Cl)s1	-114.3%	?	·	-18.9%	?	14.1µM*
Cc1cc(=O)oc2cc(OCC(=O)NCCc3ccccc3)ccc12	-16.4%	-1.6%	·	-0.9%	2.0%	-0.7%
COc1ccc(C(=O)NCC(c2cccnc2)N2CCN(c3ccc(F)cc3)CC2)cc1 (stereo not given)	?	13.9%	-1.6%	·	?	3.1%
